Assay results taken from PubChem BioAssay (NCATS).
Inconclusive results are not listed. Where a call stands in place of a potency, no number is given. The source made the active and inactive calls. Calls follow the shape of the dose curve; as a rule, active = well fitted curve in the direction sought with a large enough effect; inconclusive = small, poorly fitted or top-dose-only effect, or another doubt; inactive = no such curve, though single readings can be large; an effect the other way counts as inactive or inconclusive.

What was measured:
[1] = qHTS for Inhibitors of the Aldehyde Dehydrogenase Family (ALDH1A2, ALDH1A3, ALDH2, ALDH3A1) (AID 2061307); also: nearly all actives have a fitted effect of over 50% in size; as to potency: test system not described further here; potency is read from the fitted curve at half-maximal effect
[2] = biological target: Retinaldehyde dehydrogenase 3 (Homo sapiens) (UniProt P47895); experiment: qHTS for Inhibitors of the Aldehyde Dehydrogenase Family (ALDH1A3) Primary screen (AID 2061315)
[3] = biological target: Aldehyde dehydrogenase 1A1 (Homo sapiens) (UniProt P00352); experiment: qHTS for Inhibitors of the Aldehyde Dehydrogenase Family (ALDH1A1) Confirmatory screens (AID 2061316); also: nearly all actives have a fitted effect of over 65% in size; also: potency is read from the fitted curve at half-maximal effect
[4] = biological target: Aldehyde dehydrogenase, mitochondrial (Homo sapiens) (UniProt P05091); experiment: qHTS for Inhibitors of the Aldehyde Dehydrogenase Family (ALDH2) Primary screen (AID 2061308); also: nearly all actives have a fitted effect of over 55% in size

SMILES	Potency [1]	Potency [2]	Potency [3]	Potency [4]
O=C1c2ccccc2C(=O)N1c1cccc(=O)[nH]1	inactive	inactive	inactive	
Cc1ccsc1CN(C)c1ncnc2ccc(-c3ccc(C(=O)N(C)C)o3)cc12				inactive
Cc1cc(C)nc(NC(=S)N2CCN(c3ccc(F)c(Cl)c3)CC2)c1	7.08 µM (active)	inactive	6.34 µM (active)	
CCOCCCNC(=O)Nc1cc(C(=O)NCc2ccc(C(C)C)cc2)ccc1N1CCCC1	0.726 µM (active)		2.89 µM (active)	
COc1ccc(C[C@H](C)NC[C@@H](O)c2ccc(O)c(NC=O)c2)cc1				inactive
Cc1ccc(CN(C)c2ncnc3ccc(-c4ccc5c(c4)OCO5)cc23)o1	15.8 µM (active)	inactive	8.96 µM (active)	
